Results taken from PubChem BioAssay.
Several values for one entry are separate records, joined by “and”; a condition that tells them apart may be missing. Equal values may be shown once. For some assays here: Entries with a potency or affinity are not part of this list. More than one record can exist for a structure, and the calls need not agree. Activity calls are given as the source filed them. Unless noted, no rule for the calls is given here.

Legend:
[1] = antimalarial activity against Dd2 strain (AID 2302;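 active = growth inhibition above 50% at the single 2 µM test dose, taken to imply half-maximal potency below 2 µM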;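 also: 0% = DMSO untreated growth and 100% = chloroquine plus artemisinin killed control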); settings: P. falciparum Dd2 in RBCs, LDH growth readout, 72 h; at 2 µM; stronger effect = higher value
[2] = human hepatoma cell viability loss – ATP luminescence, cytotoxicity control for P. falciparum antimalarial project, primary screen (AID 2303;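 active = inhibition above 50%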;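 also: 0% = DMSO wells and 100% = digitonin-killed cells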); settings: HepG2 viability, 24-48 h, at 10 µM, stronger effect = higher value
[3] = target: L-lactate dehydrogenase (Plasmodium falciparum (isolate CDC / Honduras)) (UniProt Q27743); assay: PfLDH activity inhibition – cell lysate, 3D7 strain, counter-screen for P. falciparum growth inhibition project (AID 2304);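 also: 0% = vehicle and 100% = reference inhibitor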; settings: P. falciparum 3D7 crude extract, LDH APAD/NBT absorbance; at 2 µM; stronger effect = higher value
Sequence of L-lactate dehydrogenase (Plasmodium falciparum (isolate CDC / Honduras)) (Q27743 whole entry, looked up): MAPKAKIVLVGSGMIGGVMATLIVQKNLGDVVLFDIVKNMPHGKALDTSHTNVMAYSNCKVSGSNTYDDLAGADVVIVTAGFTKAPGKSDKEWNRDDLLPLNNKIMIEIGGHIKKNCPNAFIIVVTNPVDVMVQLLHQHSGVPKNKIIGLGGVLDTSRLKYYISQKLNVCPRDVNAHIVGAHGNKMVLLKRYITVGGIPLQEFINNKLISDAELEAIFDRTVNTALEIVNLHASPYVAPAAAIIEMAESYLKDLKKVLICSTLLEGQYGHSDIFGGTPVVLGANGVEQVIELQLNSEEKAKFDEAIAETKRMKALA

[4] = inhibition of 3D7 malaria parasite growth – strain 3D7 (AID 2306);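 also: 0% = DMSO wells and 100% = chloroquine plus artemisinin control wells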; settings: P. falciparum 3D7 erythrocytic growth, LDH absorbance, 72 h; at 2 µM; stronger effect = higher value
[5] = target: Calcium-dependent protein kinase 1 (Plasmodium falciparum (isolate 3D7)) (UniProt P62344); assay: PfCDPK1 kinase inhibitors, biochemical, TCAMS library (AID 1159585; cut-off not given, nearly all actives have IC50 up to about 0.98 µM;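 also: inhibitors leave more ATP so luminescence rises with inhibition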); settings: recombinant PfCDPK1, Kinase-Glo ATP depletion luminescence
Sequence of Calcium-dependent protein kinase 1 (Plasmodium falciparum (isolate 3D7)) (P62344 whole entry, looked up): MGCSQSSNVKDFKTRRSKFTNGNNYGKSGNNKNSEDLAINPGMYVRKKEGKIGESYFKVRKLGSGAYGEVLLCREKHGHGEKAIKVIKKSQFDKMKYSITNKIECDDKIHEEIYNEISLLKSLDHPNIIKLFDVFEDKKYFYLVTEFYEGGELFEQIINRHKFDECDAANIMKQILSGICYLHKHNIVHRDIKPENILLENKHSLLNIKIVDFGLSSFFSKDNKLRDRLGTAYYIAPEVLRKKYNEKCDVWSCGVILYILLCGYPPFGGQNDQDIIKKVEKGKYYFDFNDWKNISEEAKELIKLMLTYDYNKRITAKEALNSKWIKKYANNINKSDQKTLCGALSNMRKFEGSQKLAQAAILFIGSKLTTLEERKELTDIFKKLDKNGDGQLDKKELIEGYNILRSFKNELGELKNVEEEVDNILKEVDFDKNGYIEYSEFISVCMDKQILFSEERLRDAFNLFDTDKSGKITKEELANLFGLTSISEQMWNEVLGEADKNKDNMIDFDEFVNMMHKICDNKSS

[6] = target: Plasmodium falciparum protein kinase 6 (PK6, PF3D7_1337100) (UniProt Q8IDW1); assay: PfPK6 kinase inhibitors, biochemical, TCAMS library (AID 1159586); settings: recombinant PfPK6, Kinase-Glo ATP depletion luminescence
Sequence of Plasmodium falciparum protein kinase 6 (PK6, PF3D7_1337100) (Q8IDW1 1-305): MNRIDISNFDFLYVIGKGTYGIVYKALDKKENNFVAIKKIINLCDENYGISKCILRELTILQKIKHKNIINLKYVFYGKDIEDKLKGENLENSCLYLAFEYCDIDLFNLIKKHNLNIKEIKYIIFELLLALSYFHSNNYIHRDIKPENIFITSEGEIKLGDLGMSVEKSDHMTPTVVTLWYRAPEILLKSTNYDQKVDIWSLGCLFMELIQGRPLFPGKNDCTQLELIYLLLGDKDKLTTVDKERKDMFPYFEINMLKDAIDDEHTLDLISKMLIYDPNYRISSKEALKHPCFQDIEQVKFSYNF

[7] = target: Protein kinase 7 (PK7), Plasmodium falciparum 3D7 (PF3D7_0213400) (UniProt Q7YTF7); assay: inhibition of Plasmodium PK7 catalytic activity – biochemical, TCAMS antimalarial set, Kinase-Glo luminescence (AID 1159587); settings: recombinant PfPK7, Kinase-Glo ATP depletion luminescence
Sequence of Protein kinase 7 (PK7), Plasmodium falciparum 3D7 (PF3D7_0213400) (Q7YTF7 1-343): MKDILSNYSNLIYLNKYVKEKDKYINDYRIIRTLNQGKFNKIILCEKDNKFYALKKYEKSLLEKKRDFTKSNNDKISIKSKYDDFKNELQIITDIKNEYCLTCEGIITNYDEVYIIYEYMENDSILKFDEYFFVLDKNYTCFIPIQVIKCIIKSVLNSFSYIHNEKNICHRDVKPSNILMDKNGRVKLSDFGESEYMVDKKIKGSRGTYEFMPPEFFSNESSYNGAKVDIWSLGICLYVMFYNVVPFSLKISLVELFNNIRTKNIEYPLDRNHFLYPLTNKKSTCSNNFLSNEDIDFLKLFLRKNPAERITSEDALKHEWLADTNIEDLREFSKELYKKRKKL

[8] = target: Calcium-dependent protein kinase 4 (Plasmodium falciparum (isolate 3D7)) (UniProt Q8IBS5); assay: PfCDPK4 kinase inhibitors, biochemical, TCAMS library (AID 1159588; cut-off not given, nearly all actives have IC50 up to about 0.91 µM); settings: recombinant PfCDPK4, Kinase-Glo ATP depletion luminescence
Sequence of Calcium-dependent protein kinase 4 (Plasmodium falciparum (isolate 3D7)) (Q8IBS5 whole entry, looked up): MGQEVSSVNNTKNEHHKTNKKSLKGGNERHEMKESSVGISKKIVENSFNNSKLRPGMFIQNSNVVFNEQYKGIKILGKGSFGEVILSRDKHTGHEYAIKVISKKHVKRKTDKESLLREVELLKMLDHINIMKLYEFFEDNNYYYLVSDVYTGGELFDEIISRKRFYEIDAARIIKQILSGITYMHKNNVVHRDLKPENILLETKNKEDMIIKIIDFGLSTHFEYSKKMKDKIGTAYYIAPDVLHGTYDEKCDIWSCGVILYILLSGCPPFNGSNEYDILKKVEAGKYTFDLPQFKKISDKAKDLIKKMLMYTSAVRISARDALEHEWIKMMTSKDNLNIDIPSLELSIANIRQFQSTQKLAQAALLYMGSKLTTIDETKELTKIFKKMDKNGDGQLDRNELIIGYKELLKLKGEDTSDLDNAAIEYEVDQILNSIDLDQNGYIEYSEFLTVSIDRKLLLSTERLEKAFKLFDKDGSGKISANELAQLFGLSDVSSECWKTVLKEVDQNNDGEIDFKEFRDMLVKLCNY

O=C(C=Cc1ccc([N+](=O)[O-])cc1)NC1CCC(CN2CCC(c3c[nH]c4ccccc34)CC2)CC1 (stereo unspecified)
active: growth inhibition [1] 61% and 81% | growth inhibition [4] 102% and 101%
inactive: inhibition [2] 30% and 34% | inhibition [3] -3% | outcome [5] | outcome [6] | outcome [7] | outcome [8]

Oc1ccc(Cl)cc1CN1CCC(CCOC(c2ccccc2)c2ccc(Cl)cc2)CC1 (stereo unspecified)
active: growth inhibition [1] 100% | growth inhibition [4] 98%
inactive: inhibition [2] 32% | inhibition [3] 2% | outcome [5] | outcome [6] | outcome [7] | outcome [8]

Cc1c(C)c2c(c(C)c1O)CC[C@](C)(C(=O)N1CCC(CN3CCC(c4c[nH]c5ccccc45)CC3)CC1)O2
inactive: inhibition [2] 29% | inhibition [3] 2% | outcome [5] | outcome [6] | outcome [7] | outcome [8]
active: growth inhibition [1] 98% | growth inhibition [4] 101%

N#Cc1c(Cl)cccc1Oc1ccc(S(=O)(=O)NC2CCC(CN3CCC(c4c[nH]c5ccccc45)CC3)CC2)cc1 (stereo unspecified)
active: growth inhibition [4] 101% and 85%
inactive: growth inhibition [1] 36% and 16% | inhibition [2] 31% and 29% | inhibition [3] 3% and -3% | outcome [5] | outcome [6] | outcome [7] | outcome [8]

CC[C@H]1CN2CC[C@H]1C[C@H]2[C@H](O)c1cc(/C=C/c2ccccc2)nc2ccc(OC)cc12
active: growth inhibition [1] 99% | growth inhibition [4] 99%
inactive: inhibition [2] 16% | inhibition [3] -1% | outcome [5] | outcome [6] | outcome [7] | outcome [8]

O=C(C=Cc1cccc(Cl)c1Cl)NC1CCC(CN2CCC(c3c[nH]c4ccccc34)CC2)CC1 (stereo unspecified)
78% (active) and 5% (inactive): growth inhibition [1]
inactive: inhibition [2] 40% and 33% | inhibition [3] 6% and -5% | outcome [5] | outcome [6] | outcome [7] | outcome [8]
active: growth inhibition [4] 102% and 83%

Oc1ccccc1CNCC(O)c1cc(C(F)(F)F)cc(C(F)(F)F)c1 (stereo unspecified)
active: growth inhibition [1] 100% | growth inhibition [4] 99%
inactive: inhibition [2] 15% | inhibition [3] 4% | outcome [5] | outcome [6] | outcome [7] | outcome [8]

CNCCCCCCc1ccc(CC(C)NCC(O)c2cccc(Cl)c2)cc1 (stereo unspecified)
active: growth inhibition [1] 76% | growth inhibition [4] 94%
inactive: inhibition [2] 22% | inhibition [3] 4% | outcome [5] | outcome [6] | outcome [7] | outcome [8]

O=C(/C=C/c1ccc(Cl)c(Cl)c1)N1CCC(CN2CCC(c3c(-c4ccc(F)cc4)[nH]c4ccccc34)CC2)CC1
inactive: inhibition [2] 19% | inhibition [3] -3% | outcome [5] | outcome [6] | outcome [7] | outcome [8]
active: growth inhibition [1] 98% | growth inhibition [4] 101%

Cc1cc(-c2ncc[nH]2)ccc1-c1ccc(C(=O)N2CCc3cc4c(cc32)C2(CCN(C)CC2)CO4)cc1
inactive: inhibition [2] 32% | inhibition [3] 0% | outcome [5] | outcome [6] | outcome [7] | outcome [8]
active: growth inhibition [1] 98% | growth inhibition [4] 101%

Cc1csc(-c2ccc3[nH]cc(C4=CCN(C)CC4)c3c2)n1
inactive: inhibition [2] 10% | inhibition [3] -3% | outcome [5] | outcome [6] | outcome [7] | outcome [8]
active: growth inhibition [1] 78% | growth inhibition [4] 93%

O=C(NC1CCC(CN2CCC(c3c[nH]c4ccccc34)CC2)CC1)c1cc(-c2ccccc2)c(C(F)(F)F)s1 (stereo unspecified)
active: growth inhibition [1] 101% | inhibition [2] 55% | growth inhibition [4] 100%
inactive: inhibition [3] 2% | outcome [5] | outcome [6] | outcome [7] | outcome [8]

CC[C@H]1CN2CC[C@H]1C[C@H]2[C@H](O)c1cc(N2CCCC2)nc2ccc(OC)cc12
inactive: inhibition [2] -13% | inhibition [3] 6% | outcome [5] | outcome [6] | outcome [7] | outcome [8]
active: growth inhibition [1] 100% | growth inhibition [4] 98%

CCCCCCc1cc(O)c2c3c(c(=O)oc2c1)CCN(C)C3
active: growth inhibition [1] 66% | growth inhibition [4] 99%
inactive: inhibition [2] -6% | inhibition [3] 4% | outcome [5] | outcome [6] | outcome [7] | outcome [8]

Cc1c(C(=O)N[C@@H](C)c2ccccc2)c2cc(O)c(Br)cc2n1C1CCCCC1
active: growth inhibition [1] 95% | growth inhibition [4] 98%
inactive: inhibition [2] 4% | inhibition [3] -6% | outcome [5] | outcome [6] | outcome [7] | outcome [8]

Cc1ccc(/C=C/C(=O)NC2CCC(CN3CCC(c4c[nH]c5ccccc45)CC3)CC2)cc1C (stereo unspecified)
active: growth inhibition [1] 71% and 91% | growth inhibition [4] 100% and 101%
inactive: inhibition [2] 23% and 38% | inhibition [3] 8% and 4% | outcome [5] | outcome [6] | outcome [7] | outcome [8]

CC[C@H]1CN2CC[C@H]1C[C@H]2[C@H](O)c1cc(-c2ccc(OC(F)(F)F)cc2)nc2ccc(OC)cc12
active: growth inhibition [1] 99% | growth inhibition [4] 98%
inactive: inhibition [2] 24% | inhibition [3] 0% | outcome [5] | outcome [6] | outcome [7] | outcome [8]

COc1ccc(C(=O)[C@H]2C[C@@H]2CN2CC=C(c3c[nH]c4ccc(OC)nc34)CC2)cc1
active: growth inhibition [1] 91% | growth inhibition [4] 98%
inactive: inhibition [2] 8% | inhibition [3] -3% | outcome [5] | outcome [6] | outcome [7] | outcome [8]

CCCc1c(C(=O)NC2CCC(CN3CCC(c4c[nH]c5ccccc45)CC3)CC2)cnn1-c1ccc(Cl)cc1 (stereo unspecified)
active: inhibition [2] 53% | growth inhibition [4] 90%
inactive: growth inhibition [1] 37% | inhibition [3] 1% | outcome [5] | outcome [6] | outcome [7] | outcome [8]

COC(=O)c1ccc(C[C@@H](C)NC[C@H](O)c2cccc(OCc3ccccc3)c2)cc1
active: growth inhibition [4] 86%
inactive: growth inhibition [1] 37% | inhibition [2] 11% | inhibition [3] 1% | outcome [5] | outcome [6] | outcome [7] | outcome [8]

CS(=O)(=O)Nc1ccc2[nH]cc(C3CCN(CC4CCC(NC(=O)/C=C/c5ccccc5Cl)CC4)CC3)c2c1 (stereo unspecified)
active: growth inhibition [4] 96%
inactive: growth inhibition [1] 7% | inhibition [2] 12% | inhibition [3] 2% | outcome [5] | outcome [6] | outcome [7] | outcome [8]

O=C(/C=C/c1ccc(Cl)c(Cl)c1)NC1CCC(CN2CCC(c3c[nH]c4cc(C(F)(F)F)ccc34)CC2)CC1 (stereo unspecified)
inactive: inhibition [2] 11% and 40% | inhibition [3] 1% and 6% | outcome [5] | outcome [6] | outcome [7] | outcome [8]
active: growth inhibition [4] 98% and 102%
38% (inactive) and 85% (active): growth inhibition [1]

CCc1ccc(CN2CCC(CN(C(=O)c3ccccc3)c3ccc(Cl)cc3)CC2)cc1
inactive: inhibition [2] 12% | inhibition [3] -4% | outcome [5] | outcome [6] | outcome [7] | outcome [8]
active: growth inhibition [1] 95% | growth inhibition [4] 96%

COc1ccc(C(=O)[C@H]2C[C@@H]2CN2CC=C(c3c[nH]c4cccc(Br)c34)CC2)cc1
active: growth inhibition [1] 67% | growth inhibition [4] 88%
inactive: inhibition [2] 32% | inhibition [3] -3% | outcome [5] | outcome [6] | outcome [7] | outcome [8]

Cc1cc2cc(CNCCc3ccccc3Br)ccc2nc1N
inactive: inhibition [2] 31% | inhibition [3] -1% | outcome [5] | outcome [6] | outcome [7] | outcome [8]
active: growth inhibition [1] 91% | growth inhibition [4] 98%

CC[C@H]1CN2CC[C@H]1C[C@H]2[C@H](O)c1ccnc2ccc(OC)cc12
inactive: inhibition [2] -8% | inhibition [3] -4% | outcome [5] | outcome [6] | outcome [7] | outcome [8]
active: growth inhibition [1] 62% | growth inhibition [4] 100%

CC(C)CNCc1cccc(-c2cccc(CN(C(=O)NC3CCCCC3)C3CCN(Cc4ccccc4)CC3)c2)c1
active: growth inhibition [1] 87% | growth inhibition [4] 97%
inactive: inhibition [2] 32% | inhibition [3] 8% | outcome [5] | outcome [6] | outcome [7] | outcome [8]

CN(C)CCCn1cc(C(=O)OC2C[C@H]3CC[C@@H](C2)N3C)c2cc(-c3ccccc3)ccc21 (stereo partly specified)
inactive: inhibition [3] 0% | outcome [5] | outcome [6] | outcome [7] | outcome [8]
active: growth inhibition [1] 96% | inhibition [2] 97% | growth inhibition [4] 97%

CCCCCCCc1cc(O)c2c(c1)OC(C)(C)c1ccncc1-2
inactive: inhibition [2] -7% | inhibition [3] 0% | outcome [5] | outcome [6] | outcome [7] | outcome [8]
active: growth inhibition [1] 52% | growth inhibition [4] 95%

O=C(/C=C/c1cccc(Cl)c1)NC1CCC(CN2CCC(c3c[nH]c4ccccc34)CC2)CC1 (stereo unspecified)
inactive: inhibition [2] 35% and 42% | inhibition [3] 0% | outcome [5] | outcome [6] | outcome [7] | outcome [8]
active: growth inhibition [1] 55% and 82% | growth inhibition [4] 100% and 101%

Fc1ccc(N(c2nc(-c3cc(F)cc(C(F)(F)F)c3)cs2)C2CCNCC2)cc1
inactive: growth inhibition [1] 10% | inhibition [2] 35% | inhibition [3] -3% | outcome [5] | outcome [6] | outcome [7] | outcome [8]
active: growth inhibition [4] 95%

Cc1[nH]c2ccc(O)cc2c1C1CCN(CC2CCC(NC(=O)/C=C/c3ccc(Cl)c(Cl)c3)CC2)CC1 (stereo unspecified)
inactive: inhibition [2] 19% | inhibition [3] 3% | outcome [5] | outcome [6] | outcome [7] | outcome [8]
active: growth inhibition [1] 95% | growth inhibition [4] 102%

O=C1COc2ccccc2N1CCN1CCC(NCc2ccc(-c3cccs3)cc2)CC1
inactive: growth inhibition [1] 18% | inhibition [2] 37% | inhibition [3] -4% | outcome [5] | outcome [6] | outcome [7] | outcome [8]
active: growth inhibition [4] 87%

Cc1cccc(C(=O)Nc2ccnc(N(C)C3CCN(Cc4cccc(O)c4)CC3)c2)c1
active: growth inhibition [1] 62% | growth inhibition [4] 89%
inactive: inhibition [2] 5% | inhibition [3] -1% | outcome [5] | outcome [6] | outcome [7] | outcome [8]

O=C(/C=C/c1ccc(Cl)c(Cl)c1)NCCC1CCC(N2CCC(c3c[nH]c4ccccc34)CC2)CC1 (stereo unspecified)
active: growth inhibition [1] 99% | inhibition [2] 91% | growth inhibition [4] 102%
inactive: inhibition [3] -1% | outcome [5] | outcome [6] | outcome [7] | outcome [8]

O=C(c1cc(C(=O)NCc2ccc(Cl)cc2)c(=O)n(Cc2ccc(Cl)cc2)c1)c1cc(F)ccc1O
inactive: growth inhibition [1] 2% | inhibition [2] 7% | inhibition [3] -2% | outcome [5] | outcome [6] | outcome [7] | outcome [8]
active: growth inhibition [4] 93%

CCCCC1(NC(=O)[C@H](CC(C)C)Nc2ccc(C#N)c3ccccc23)CCCCC1
active: growth inhibition [4] 96%
inactive: growth inhibition [1] 47% | inhibition [2] 37% | inhibition [3] 5% | outcome [5] | outcome [6] | outcome [7] | outcome [8]
